# Measurements published in paper PMC4552634, “A New Set of Chemical Starting Points with Plasmodium falciparum Transmission-Blocking Potential for Antimalarial Drug Discovery” (PLoS ONE, 2015).
# Screen size: about 13,000 compounds; about 3,200 (25%) showed an effect of 50% or more. The list shows a part of the results.
# System: P. falciparum stage V gametocytes
# Design: BacTiter-Glo ATP luminescence viability of purified stage V gametocytes in 384-well plates, per cent inhibition versus DMSO
# Conditions: 48 h, 5 µM; inhibitor
row,Compound,% Inhibition [%]
1,COc1ccc(-n2nc(C(=O)NCc3ccccc3OC)c3ccccc3c2=O)cc1 [TCMDC-125443],-5.134
2,N#Cc1ccc(Sc2nnc(-c3ccccc3Cl)n2CC2CCCCC2)cc1[N+](=O)[O-] [TCMDC-135616],15.71
3,CC(C)(C)c1ccc2nc(-c3ccc(C(=O)NCc4cccc(C(F)(F)F)c4)cc3)[nH]c2c1 [TCMDC-140454],18.91
4,COc1ccc(-c2ccc(NC(=O)c3ccc(C#N)cc3)cc2)cc1CN1CCNCC1 [TCMDC-132516],43.65
5,CC(Sc1nc(-c2ccccc2)c(-c2ccccc2)o1)C(=O)NC1CC1 (stereo not shown) [TCMDC-125313],34.01
6,Nc1nc2c(c(=O)[nH]1)CN(S(=O)(=O)c1ccc(C(=O)N[C@@H](CCC(=O)O)C(=O)O)cc1)CC2 [TCMDC-137681],-6.076
7,Cc1ccc(OCCCON2C(N)=NC(N)=NC2(C)C)cc1C [TCMDC-131650],7.659
8,Cl.OCCNc1nc(Nc2ccc(F)cc2)nc2ccccc12 [TCMDC-123640],-1.104
9,CCN(CC)CCN1C(=O)c2oc3ccc(F)cc3c(=O)c2C1c1cccc(Cl)c1 (stereo not drawn) [TCMDC-124911],13.72
10,CN(C)c1ccc(-c2csc(C(=O)NCC3CCN(Cc4cccc(C(F)(F)F)c4)C3)c2)cc1 (stereo not shown) [TCMDC-134486],49.29
11,COc1ccc(C=NNc2cc(C)nc3ccc(OC)cc23)c(OC)c1 [TCMDC-123955],105.7
12,CCN(CCCN1CCCCC1)c1cc(C)nc(Nc2ccc(C)cc2Cl)n1 [TCMDC-132442],11.92
13,COc1ccc2nccc(NC(=O)C3CCC(NCc4cnc(SC)c([N+](=O)[O-])c4)CC3)c2n1 (stereo not drawn) [TCMDC-131238],93.77
14,O=C(N[C@H]1CCN(Cc2ccc(OCCCN3CCCCC3)cc2)C1)c1ccc(Oc2ccccc2)cc1 [TCMDC-141773],88.22
15,C[C@H](Cc1ccc(OCCCCCCOc2ccc(C[C@@H](C)NC(=O)[C@H](O)c3cccc(Cl)c3)cc2)cc1)NC[C@H](O)c1cccc(Cl)c1 [TCMDC-131571],-3.505
16,Cc1ccnc(NC(c2ccc(Cl)c([N+](=O)[O-])c2)c2ccc3cccnc3c2O)c1 (stereo not shown) [TCMDC-123691],121
17,O=C(CN1CCN(C(=O)c2ccco2)CC1)Nc1ccccc1Br [TCMDC-124849],32.72
18,CC(C)c1ccc(CN2CCC(CNC(=O)c3cc(-c4ccc(N(C)C)cc4)cs3)C2)cc1 (stereo not shown) [TCMDC-134440],77.06
19,CN(C)CCNCc1ccc(-c2cccc(-c3nc4ccccc4[nH]3)c2)cc1 [TCMDC-132539],20.35
20,CCOc1ccc(C(=O)Nc2cc3c(c(C(F)(F)F)c2)CCNC3)cc1Cl [TCMDC-139751],25.29
21,CC(C)COc1ccc(Cl)cc1Cc1ccc(-c2nc3cc(F)c(F)cc3[nH]2)o1 [TCMDC-136561],53.5
22,COc1ccc(CN2CCC(NCc3cccc([N+](=O)[O-])c3)CC2)cc1 [TCMDC-141201],64.68
23,Cc1nnc2c(NC(=O)NC3CCCC3)cc3ccc(-c4cccc(CN(C)C)c4)cc3n12 [TCMDC-136731],62.95
24,FC(F)(F)c1ccc2nc(-c3ccc(-c4cccc(CN5CCN(c6ccncc6)CC5)c4)cc3)[nH]c2c1 [TCMDC-132916],2.402

row,Compound,% Inhibition [%]
1,COc1cc(Cc2cnc(N)nc2N)ccc1OCc1ccc(-c2ccccc2C#N)cc1 [TCMDC-138638],-1.728
2,CC(C)COc1ccc(Cl)cc1Cc1ccc(-c2nc3ccc(N4CCN(C)CC4)cc3[nH]2)o1 [TCMDC-136709],31.86
3,CCNc1cc(C(=O)N[C@@H](Cc2ccccc2)[C@H](O)CNC2C3CC4CC(C3)CC2C4)cc(N2CCCCS2(=O)=O)c1 (stereo partly shown) [TCMDC-135424],38.6
4,O=C(NCCCNc1ccc2ccccc2n1)c1cc2c(Cl)cc(Cl)cc2[nH]1 [TCMDC-140378],3.853
5,CCCc1cc(Cc2cnc(N)nc2N)cc(CCC)c1OCCCCC(=O)OC [TCMDC-137290],-38.14
6,CC(=O)N(C)c1cccc(C(=O)Nc2cccc(-c3ccc(-c4nc5ccc(C(F)(F)F)cc5[nH]4)cc3)c2)c1 [TCMDC-137073],81.14
7,CC(C)c1ccc(NC(=O)NCC2CCCN(CCCCCNC(=O)/C=C/c3ccc(Cl)c(Cl)c3)C2)cc1 (stereo not shown) [TCMDC-139519],58.09
8,O=C(Nc1ccc2c(c1)OCO2)NC1CCN(c2ccnc(Nc3ccc(F)cc3)n2)C1 (stereo not drawn) [TCMDC-133605],-89.44
9,CC(C)N(Cc1cnc(N)c(C#N)n1)c1ccc(Cl)c(Cl)c1 [TCMDC-137676],6.722
10,COc1cccc(CCNC(C)Cc2ccc(OCCCCOc3ccccc3)cc2)c1 (stereo not shown) [TCMDC-140020],127.9
11,CC(C)n1nc(C(=O)N2CCN(c3ccccc3)CC2)c2ccccc2c1=O [TCMDC-124333],78.8
12,O=C(/C=C/c1ccc(Cl)c(Cl)c1)NCCCCCN1CCCC(CCCNC(=O)Nc2ccc(C(F)(F)F)cc2)C1 (stereo not shown) [TCMDC-139517],56.6
13,Cc1ccc(N2CCc3c(-c4cc5cccnc5nc4C)cc(C)nc32)c(Cl)c1 [TCMDC-136379],19.51
14,COc1ccc2nccc([C@@H](O)CN3CCC(NCCOc4cccc(C(F)(F)F)c4Cl)CC3)c2c1 [TCMDC-140661],20.87
15,COc1cccc(NC(=O)NCCNc2ccnc(Nc3ccc(F)cc3)n2)c1 [TCMDC-133639],-6.43
16,Cc1ccc(NC(C)C(=O)Nc2ccc(C#N)cc2)cc1S(=O)(=O)N1CCCCC1 (stereo not shown) [TCMDC-124508],-17.26
17,CCCCN(CCCC)CCCCCCNc1c2ccccc2nc2ccccc12 [TCMDC-137519],114.2
18,Cc1ccc(N2C(=O)C3C(C2=O)C2(c4ccccc4)C(=O)C3(c3ccccc3)C(c3ccccc3)=C2c2ccccc2)cc1 (stereo not shown) [TCMDC-124241],-3.804
19,Fc1ccc(-c2cncc(-c3ccc(F)cc3)n2)cc1 [TCMDC-137988],-9.929
20,CC[C@H]1CN2CC[C@@H]1C[C@H]2[C@H](O)c1cc(-c2cccnc2)nc2ccc(OC)cc12 [TCMDC-141335],-21.27
21,Cc1cc(N)c2cc(NC(=O)/C=C/c3ccccc3)ccc2n1 [TCMDC-139337],92.06
22,CC[C@H](NC(=O)c1c(CN2CCC(N3CCCCC3)CC2)c(-c2ccccc2)nc2c(Cl)c(O)ccc12)c1ccccc1 [TCMDC-140367],17.06
23,Cc1ccc(O)cc1Nc1ccnc2ccc(C(C)(C)C)cc12 [TCMDC-138885],-11.57
24,Cc1ccc(S(=O)(=O)c2nc(S(=O)(=O)c3ccccc3)sc2NCC2CCCO2)cc1 (stereo not shown) [TCMDC-124749],4.322

row,Compound,% Inhibition [%]
1,Cc1[nH]c(C)c(-c2ccc(-c3ccc(OC(F)(F)F)cc3)cc2)c(=O)c1Cl [TCMDC-136060],114.3
2,O=C(Nc1ccc(-c2nc3ccccc3[nH]2)cc1)c1ccc(N2CCCC2)c([N+](=O)[O-])c1 [TCMDC-124370],0.2157
3,O=C(N[C@H]1CCN(CCc2ccc(O[C@H]3CCNC3)cc2)C1)c1ccc(Cl)c(Cl)c1 [TCMDC-141066],34.25
4,c1ccc2cc3c(NCCN4CCOCC4)ccnc3cc2c1 [TCMDC-125814],-3.95
5,Fc1ccc2[nH]c(-c3ccc(-c4ccc(CNCC5CCCO5)cc4)cc3)nc2c1.O=C(O)C(F)(F)F (stereo not shown) [TCMDC-133097],36.17
6,CC(C)(CN)c1cc(-c2ccc(Cl)c(O)c2)c(-c2ccncc2)o1 [TCMDC-141334],-68.46
7,CCCCCCN1CCC(NCc2cccc3ccccc23)CC1 [TCMDC-141665],-97.34
8,COc1ccc(CCN2CCC(Nc3nc4ccccc4n3CCc3ccc(OC)cc3)CC2)cc1 [TCMDC-123918],9.396
9,CCCCCCN1CCCN(Cc2ccc(C(=O)Nc3ccc(C)c(F)c3)cc2)CC1 [TCMDC-136411],22.16
10,CCN(CC)CCNc1ccnc2[nH]c3ccc(C)cc3c12 [TCMDC-131833],-0.1276
11,CCCC1N=C(N)N=C(N)N1c1ccc(Cl)cc1 (stereo not shown) [TCMDC-131296],-9.139
12,COc1ccc(Nc2ccnc3cc(-c4ccccn4)ccc23)cc1OC [TCMDC-138207],-27.22
13,COc1ccc(N2CCN(CCCOc3ccc(NC(=O)c4cc(Cl)cc(Cl)c4)cc3)CC2)c(OC)c1 [TCMDC-138225],-23.18
14,CC1CCCC(Nc2noc(-c3sccc3Br)n2)C1 (stereo not shown) [TCMDC-134184],-4.566
15,Cn1nc(-c2ccc(Cl)cc2)c2cc(C(=O)NCCN3CCOCC3)sc21 [TCMDC-124416],0.2691
16,NC1CCN(CCc2ccc(NS(=O)(=O)c3cccc4ccccc34)cc2)CC1 [TCMDC-134084],55.68
17,CCOc1cc(NCCCNc2ncc([N+](=O)[O-])cc2C)nc2ccccc12 [TCMDC-139265],-18.92
18,Nc1ccc(-c2nc3ccc(Oc4ccc5nc(-c6ccc(N)cc6)[nH]c5c4)cc3[nH]2)cc1 [TCMDC-125791],-25
19,COc1ccc2nccc(C(=O)NC3CCC(CCN4CCc5cc(C#N)ccc5C4)CC3)c2c1 (stereo not shown) [TCMDC-139240],4.839
20,COc1ccc2nccc([C@@H](O)CN3CCC(NC(=O)/C=C/c4ccc5ccccc5n4)CC3)c2c1 [TCMDC-141104],76.48
21,Cc1ccc(-c2ccc3c(c2)C=C(C(=O)NC2CCN(CCNC(=O)c4cccc(C(F)(F)F)c4)CC2)CCC3)cc1 [TCMDC-141948],-9.898
22,N#Cc1ccc2c(c1)CCN(CCC1CCC(NC(=O)c3cc4ccc(Br)cc4[nH]3)CC1)C2 (stereo not shown) [TCMDC-139195],-25.15
